Most compounds without a hit are left out; they make up all but 3.4% or so of the library.
NF-kB expr up = compounds increasing NF-kB expression in human neuronal cells | fold change at 12.5 µM | hit rate 1.6% among 190,000 | AID 1239 | NF-kB reporter expression; stronger effect = higher value; in the data active = fold change above about 3.3
hgDAF12 agonist = agonists of H. glycines DAF-12 nuclear receptor | hit rate 1.8% among 370,000 | activation, % at 6.8 µM | HEK293 GAL4-hgDAF12 UAS-luciferase reporter, agonist luminescence; normalized to butyrate control;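 active = activation above a cutoff set at the mean of all screened compounds plus 3 SD, cut at about 10% in these data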;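 note: 0% = DMSO wells and 100% = sodium butyrate wells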
ssDAF12 agonist = activators of S. stercoralis DAF-12 nuclear receptor; HEK293 ssDAF-12/GRIP1 lit1-tk-luc reporter, luminescence; % of 3 µM dafachronic acid response; activation, % at 6.8 µM; hit rate 1% among 370,000; AID 652126;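 active = activation above the mean over all tested compounds plus 3 SD, cut at about 0.9% in these data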;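 note: 0% = DMSO-only wells and 100% = 3 µM delta7-dafachronic acid wells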
APP 5'UTR act = APP 5'UTR luciferase reporter activation | SH-SY5Y APP 5'UTR luciferase reporter, luminescence; zero percent = DMSO vehicle wells | activation, % at 2 µM | hit rate 1% among 190,000;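 active = activation above a set limit, based on mean plus 3 SD of controls, cut at about 140% in these data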
hcDAF12 agonist = H. contortus DAF-12 activation, primary screen | AID 652067 | hit rate 1.4% among 370,000 | activation, % at 6.8 µM | HEK293 hcDAF-12 lit1-tk-luc reporter, luminescence; 0% DMSO, 100% Δ7-dafachronic acid;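 active = activation above the mean of all tested compounds plus 3 SD, cut at about 5.5% in these data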;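 note: 100% = response to 3 µM Δ7-dafachronic acid high control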
LXRb hcDAF ctr = activates human LXR-beta, counter-screen for hcDAF-12 agonists; HEK293 Gal4-LXR tk-luc reporter, luminescence, 24 h; normalized: DMSO 0%, positive control 100%; shares compounds with hcDAF12 agonist; activation, % at 6.8 µM; 3,400 tested, under 10 active;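 active = mean percent activation of the reporter above a cutoff set as the average over tested compounds plus their standard deviation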
Target sequence (P55055 whole entry, looked up, the tested form may be a part): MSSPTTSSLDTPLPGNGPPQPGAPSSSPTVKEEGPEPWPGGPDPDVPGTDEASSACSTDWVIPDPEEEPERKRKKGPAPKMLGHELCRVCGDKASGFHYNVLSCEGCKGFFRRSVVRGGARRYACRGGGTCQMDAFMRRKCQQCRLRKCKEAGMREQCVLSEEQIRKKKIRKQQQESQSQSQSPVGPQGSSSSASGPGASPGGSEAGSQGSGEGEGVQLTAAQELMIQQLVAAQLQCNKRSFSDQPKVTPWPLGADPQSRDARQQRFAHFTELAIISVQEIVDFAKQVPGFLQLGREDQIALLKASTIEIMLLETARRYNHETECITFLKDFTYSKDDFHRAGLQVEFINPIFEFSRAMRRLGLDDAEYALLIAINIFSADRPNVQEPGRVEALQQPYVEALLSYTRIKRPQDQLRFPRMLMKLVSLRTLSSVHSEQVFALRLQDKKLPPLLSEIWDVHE
hcDAF12 conf = hcDAF-12 agonism, confirmation assay; hit rate 61% among 3,400; HEK293 hcDAF-12 lit1-tk-luc reporter, luminescence; % of Δ7-dafachronic acid response; AID 743032; activation, % at 6.8 µM; shares compounds with hcDAF12 agonist;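 active = mean activation across triplicate tests above the threshold derived from the earlier primary screen, cut at about 5.5% in these data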;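 note: 0% = DMSO only wells and 100% = 3 µM Δ7-dafachronic acid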
* hit, by the source's call.

Screening O=C(Nc1ccccc1)C1CCCCC1 returned NF-kB expr up 1.3, hgDAF12 agonist 0, ssDAF12 agonist -1, APP 5'UTR act 2 and hcDAF12 agonist -1.
`Cc1ccc(C(=O)c2oc3ccccc3c2N)cc1` gave NF-kB expr up 2.5, hgDAF12 agonist 11*, ssDAF12 agonist 1, APP 5'UTR act 48, hcDAF12 agonist 9.5*, LXRb hcDAF ctr 1 and hcDAF12 conf 9.7*.
`COc1ccc(O)c(-c2cc(-c3ccc(F)cc3)n[nH]2)c1` gave hgDAF12 agonist 9, ssDAF12 agonist 1.0*, hcDAF12 agonist 7.6*, LXRb hcDAF ctr 1 and hcDAF12 conf 6.3*.
For O=C1Nc2ccc(Br)cc2C12NNc1ccccc1O2 (centres undefined) the results were NF-kB expr up 1.2, hgDAF12 agonist 2, ssDAF12 agonist 0, APP 5'UTR act -11, hcDAF12 agonist 6.9*, LXRb hcDAF ctr 0 and hcDAF12 conf 2.
For Cc1ccc(NC(=O)c2ccc(F)cc2F)cc1 the results were hgDAF12 agonist 8, ssDAF12 agonist 0, hcDAF12 agonist 8.9*, LXRb hcDAF ctr 1 and hcDAF12 conf 4.
Cc1ccc(NC(=O)Cn2cccc2)c(Br)c1 was read as NF-kB expr up 1.7, hgDAF12 agonist 3, ssDAF12 agonist -1, APP 5'UTR act -2 and hcDAF12 agonist 0.
`COc1ccc(CNC2CCC23CCCCC3)cc1OC` (centres undefined) gave hgDAF12 agonist -1, ssDAF12 agonist -2 and hcDAF12 agonist -2.
O=C1C(=Cc2ccco2)C(=O)c2ccccc21 was read as NF-kB expr up 1.1, hgDAF12 agonist 10, ssDAF12 agonist 0, APP 5'UTR act 17, hcDAF12 agonist 7.3*, LXRb hcDAF ctr 0 and hcDAF12 conf 2.
For CCCCC(CC)c1nnc(NC(=O)c2cccs2)s1 (centres undefined) the results were NF-kB expr up 1.3, hgDAF12 agonist -3, ssDAF12 agonist -2, APP 5'UTR act 9 and hcDAF12 agonist -1.
For c1ccc(-c2nn(Cc3ncco3)c3ccccc23)cc1 the results were hgDAF12 agonist -4, ssDAF12 agonist -1 and hcDAF12 agonist 2.
C=CCN1C(=O)[C@H](CC(=O)NCCC(C)C)[C@@]2(C(=O)OCC)CCCC=C12 was read as hgDAF12 agonist -2, ssDAF12 agonist 0 and hcDAF12 agonist 0.
CCN(CC)C(=O)Cn1cc(S(=O)(=O)CC(=O)NCCc2ccccc2)c2ccccc21 was read as hgDAF12 agonist 0, ssDAF12 agonist -1, hcDAF12 agonist 7.6*, LXRb hcDAF ctr 0 and hcDAF12 conf 1.
Cc1ccnc(NC(=O)c2cc3ccccc3o2)c1 was read as hgDAF12 agonist 0, ssDAF12 agonist -1 and hcDAF12 agonist 4.
COc1ccc2[nH]cc(C(=O)CNc3nc(C)cs3)c2c1 was read as NF-kB expr up 1.4, hgDAF12 agonist 8, ssDAF12 agonist 0, APP 5'UTR act 64, hcDAF12 agonist 7.3*, LXRb hcDAF ctr 0 and hcDAF12 conf 7.6*.
Cn1c2ccc(F)cc2c2nc3ccccc3nc21 was read as hgDAF12 agonist 3, ssDAF12 agonist 1, hcDAF12 agonist 7.1*, LXRb hcDAF ctr 0 and hcDAF12 conf 8.3*.
O=C(NCCN1CCC(Cc2ccccc2)CC1)C1CCCN(S(=O)(=O)c2ccc(Br)s2)C1 (centres undefined) was read as hgDAF12 agonist -3, ssDAF12 agonist -2 and hcDAF12 agonist -5.
`CCCCNC(=O)C1(C(=O)C2CC2)CC(c2ccccc2C(F)(F)F)=NO1` (centres undefined) gave hgDAF12 agonist -2, ssDAF12 agonist 0 and hcDAF12 agonist 5.
`O=C(/C=C/Nc1ccc(Br)cc1F)c1ccco1` gave NF-kB expr up 4.7*, hgDAF12 agonist 23*, ssDAF12 agonist 1.5*, APP 5'UTR act 135, hcDAF12 agonist 14*, LXRb hcDAF ctr 1 and hcDAF12 conf 9.9*.
For CCCCCC[C@@H](CCCc1ccccc1OC)CN(CCCC)S(C)(=O)=O the results were hgDAF12 agonist 2, ssDAF12 agonist -2 and hcDAF12 agonist -1.
`COC(=O)C1=NN(c2ccccc2OC)C2C(=O)N(c3ccccc3OC)C(=O)C12` (centres undefined) gave NF-kB expr up 1.3, hgDAF12 agonist 2, ssDAF12 agonist 0, APP 5'UTR act 10, hcDAF12 agonist 7.2*, LXRb hcDAF ctr 0 and hcDAF12 conf 0.
`N#C/C(=C\c1c(Cl)cccc1Cl)c1nc2ccccc2o1` gave NF-kB expr up 1.1, hgDAF12 agonist 1, ssDAF12 agonist -1, APP 5'UTR act 16, hcDAF12 agonist 6.6*, LXRb hcDAF ctr 0 and hcDAF12 conf 0.
For c1ccc(-c2noc(C34CC5CC(CC(C5)C3)C4)n2)cc1 the results were NF-kB expr up 1.6, hgDAF12 agonist 0, ssDAF12 agonist -1, APP 5'UTR act -8 and hcDAF12 agonist 0.
CCOC(=O)c1sc(NC(=O)Cc2ccc(F)cc2)nc1C was read as NF-kB expr up 0.95, hgDAF12 agonist 1, ssDAF12 agonist -1, APP 5'UTR act -2 and hcDAF12 agonist 0.
CC(=O)NCCC(=O)N1CCc2c([nH]c3ccccc23)C1c1cccc(C)c1 (centres undefined) was read as NF-kB expr up 1.3, hgDAF12 agonist 9, ssDAF12 agonist 0, APP 5'UTR act 26, hcDAF12 agonist 7.1*, LXRb hcDAF ctr 0 and hcDAF12 conf 7.6*.
For C=CCN1C/C(=C/c2ccccc2)N2C(=O)CC(c3ccccc3)N=C12 (centres undefined) the results were hgDAF12 agonist 0, ssDAF12 agonist -2 and hcDAF12 agonist -2.
COc1cc(NC(=O)C2CCCN(S(=O)(=O)c3ccccc3[N+](=O)[O-])C2)cc(OC)c1 (centres undefined) was read as hgDAF12 agonist -4, ssDAF12 agonist -2 and hcDAF12 agonist -3.
O=C(CN1C(=O)C2C3C=CC(C3)C2C1=O)Nc1ccc2nccnc2c1 (centres undefined) was read as NF-kB expr up 0.66, hgDAF12 agonist 3, ssDAF12 agonist -1, APP 5'UTR act -19 and hcDAF12 agonist 2.
Screening Fc1ccccc1-c1nc(-c2ccc(Br)o2)no1 returned hgDAF12 agonist 21*, ssDAF12 agonist 2.3*, hcDAF12 agonist 17*, LXRb hcDAF ctr 2 and hcDAF12 conf 17*.
Screening O=C(CCc1ccccc1)N[C@H]1[C@H](OC(=O)c2cccnc2)CCC[C@@]12C(=O)N(Cc1ccccc1)c1ccccc12 returned hgDAF12 agonist 0, ssDAF12 agonist -2 and hcDAF12 agonist -2.
For O=C(/C=C/Nc1ccccc1F)c1cccs1 the results were NF-kB expr up 7.2*, hgDAF12 agonist 29*, ssDAF12 agonist 3.9*, APP 5'UTR act 175*, hcDAF12 agonist 26*, LXRb hcDAF ctr 2 and hcDAF12 conf 22*.

Screening data: PubChem BioAssay, several laboratories
